Screens as filed in PubChem BioAssay.
Most compounds without a hit are left out; they make up all but 9.2% or so of the library.
FLuc counter – firefly luciferase modulation, counter-screen for miR-21 project. P08659. purified FLuc, Km substrates, luminescence inhibition. Potency, µM (series often up to 57.5 µM), for the others: top-dose activity change, negative = inhibition, actives largely listed as inhibitors. hit rate 6.9% among 360,000. AID 588342;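 further: plate controls were vehicle for no effect and reference inhibitor for full effect; nearly all actives have a fitted effect of over 55% in size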
Target sequence (P08659 whole entry, looked up): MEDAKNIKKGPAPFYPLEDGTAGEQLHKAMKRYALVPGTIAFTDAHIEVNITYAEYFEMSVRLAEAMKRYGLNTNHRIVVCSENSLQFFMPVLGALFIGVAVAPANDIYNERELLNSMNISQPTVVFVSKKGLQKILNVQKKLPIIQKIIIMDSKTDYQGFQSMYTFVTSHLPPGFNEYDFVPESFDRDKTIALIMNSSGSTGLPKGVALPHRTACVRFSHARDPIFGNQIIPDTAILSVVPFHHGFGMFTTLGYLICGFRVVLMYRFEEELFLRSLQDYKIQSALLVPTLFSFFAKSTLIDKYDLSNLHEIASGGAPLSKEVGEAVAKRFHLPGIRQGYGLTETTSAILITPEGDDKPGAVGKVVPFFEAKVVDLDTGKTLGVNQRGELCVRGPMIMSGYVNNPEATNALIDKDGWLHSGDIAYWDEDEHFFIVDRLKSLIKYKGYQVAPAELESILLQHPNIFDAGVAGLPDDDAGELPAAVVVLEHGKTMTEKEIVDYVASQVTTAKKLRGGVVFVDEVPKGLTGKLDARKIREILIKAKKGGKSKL
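Purified P. pyralis luciferase, 10 nM final, with Km-level 10 uM D-luciferin and 10 uM ATP in 50 mM Tris acetate pH 7.5, 10 mM Mg acetate, 0.01% Tween-20, 0.05% BSA; 6-point qHTS titration about 60 µM downward; luminescence read.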
ELG1 repair inh – ELG1-dependent DNA repair inhibition. hit rate 2.3% among 330,000. HEK293T ELG1-luciferase reporter, luminescence, 16 h; DNA damage induced by 5-fluorouridine. Potency, µM (titrated, usually from 46.1 µM), for inactives: at the top dose activity change, negative = inhibition, most hits filed as inhibitors; further: on the % scale 0 is the no-effect control and ±100 the full control effect; nearly all actives have a fitted effect of over 55% in size
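Luminescence from the luciferase reporter, measured 30 min after ONE-Glo reagent at room temperature, was the read-out. Beforehand, 2,000 cells per well were exposed for 16 hr at 37 °C to 5-fluorouridine together with compound or vehicle.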
Rab9 prom act – Rab9 promoter activation. Huh7 Rab9 promoter-luciferase reporter, luminescence, 24 h. Potency, µM (highest dose often 9.22 µM), inactives show at the highest dose activation, negative = inhibition, hits mostly activators. hit rate 2.8% among 320,000; further: % of control where 0% means no effect; nearly all actives have a fitted effect of over 60% in size
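Cell-based reporter: Huh7 stable for Rab9 promoter-driven luciferase, plated in reduced-serum medium with 10% FBS at 1500 cells/well, compound-treated 24 h at 37 °C, luminescence read after 10 min reagent.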
SMN2 splice up – enhancers of SMN2 splice variant expression; HEK293 SMN2-luciferase splicing reporter, luminescence, 30-36 h; Potency, µM (doses to about 46.1 µM), for inactives: at the top dose activity change, positive = activation, usual class: activators; hit rate 2.8% among 210,000; further: % of control where 0% means no effect; nearly all actives have a fitted effect of over 55% in size
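qHTS luciferase splicing reporter: luminescence rises when SMN2 exon 7 is included in transfected HEK293 cells. Compound exposure lasted 30-36 h at 37C, with 4.5 mM final sodium butyrate as control, followed by a ONE-Glo read.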
NPC1 promoter act – activates the NPC1 promoter; hit rate 2.4% among 320,000; Potency, µM (highest dose often 9.22 µM), for inactives: at the top dose activation, actives largely listed as activators; Huh7 NPC1 promoter luciferase reporter, 24 h; further: % of control where 0% means no effect; nearly all actives have a fitted effect of over 60% in size
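Stably transfected Huh7 (NPC1 promoter→luciferase), 1500 cells/well in Opti-MEM + 10% FBS, 2 h settle, then compound 24 h at 37 °C. Luminescence after 10 min with Amplite reagent.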
ELG1 genotoxic – inducers of genotoxicity in HEK293T ELG1-luciferase cells | HEK293T ELG1-luciferase reporter, luminescence, 16 h | Potency, µM (highest dose often 46 µM), for inactives: at the top dose activity change, positive = activation, usual class: activators | hit rate 1.3% among 330,000 | AID 504466; further: % of control where 0% means no effect; nearly all actives have a fitted effect of over 60% in size
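After overnight (16 hr) compound treatment at 37 °C, ELG1-luciferase HEK293T cells were lysed with ONE-Glo; luminescence quantified 30 min later at room temperature.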
Active calls of the source: *; ? = inconclusive; nt = no result given; [ ] = another dose, or the depositor's remark. The call rests on the fitted dose curve; in most records, active means well fitted curve in the direction sought with a large enough effect; inconclusive means small, poorly fitted or top-dose-only effect, or another doubt; inactive means no such curve, though single readings can be large; an effect the other way counts as inactive or inconclusive. Potency means the concentration at half of the fitted maximal effect.

SMILES | FLuc counter | ELG1 repair inh | Rab9 prom act | SMN2 splice up | NPC1 promoter act | ELG1 genotoxic
CC1=CC2=NC(=O)/C(=C\c3cccn3CCOc3ccccc3)C(=N)N2O1 | -2% | ? | 1% | ? | -3% | -4%
CCCNc1ccc(S(=O)(=O)N(CC)CC)cn1 | -6% | 21% | 0% | 5.6µM* | 0% | -2%
Cc1ccc(C)c(NC(=O)C2CCCN(S(=O)(=O)c3cccc4nsnc34)C2)c1 (stereo not given) | 5% | nt | nt | -13% | nt | nt
CC(=O)Nc1cccc(NC(=O)c2cccc(-c3ccc(O)cc3)c2)c1 | 9.5µM* | ? | 10% | nt | 6% | 0%
N=c1c2c(n(Cc3ccc(Cl)cc3)c3c1CCC3)CCC2 | -1% | 2.9µM* | -26% | -43% | -23% | -13%
CN(Cc1ccsc1)C(=O)CCc1nnc(CCCc2ccccc2)o1 | 13µM* | ? | 3.2µM* | nt | 19% | ?
CN1C(=O)/C(=C/c2ccc3c(c2)OCO3)N=C1c1ccccc1 | 4.8µM* | -5% | -2% | 8% | 0% | -2%
O=C(O)CCCCn1cnc2c(=S)nc[nH]c21 | nt | nt | nt | -6%[9.22 µM] | nt | nt
CC(=O)Nc1ccc(S(=O)(=O)Oc2ccc(/C=C3\SC(N)=NC3=O)cc2)cc1 | -2% | 6% | -5% | -4% | -3% | 1%
CN(C(=O)c1cccc(NC(=O)C2CCN(C(=O)OC(C)(C)C)CC2)c1)C1CCCCC1 | nt | 23µM* | nt | nt | nt | -8%
COc1ccc(CCNC(=O)c2ccc(SC)cc2OC)cc1 | -11% | ? | -1% | -6% | -9% | -6%
O=C(Nc1ccc2ncccc2c1)c1ccccc1 | -5% | -4% | 2% | nt | -3% | 2%
COc1cccc(-c2cc(C(=O)N3CCOCC3)no2)c1 | 8.5µM* | ? | 1.4µM* | nt | 1.3µM* | ?
COc1ccc(OC)c2c(N3CCN(C)CC3)cc(C(F)(F)F)nc12 | 4% | 10% | 3% | -6% | 5% | 1%
CCOC(=O)C1CCN(S(=O)(=O)c2ccc(-c3nc4ccccc4s3)s2)CC1 | 21µM* | ? | 17% | -28% | 30% | ?
Cc1cccc(C(=O)Nc2cccnc2Cl)c1 | ? | ? | 9% | nt | 2% | 16%
Cc1nc2c(C(=O)N3CCCCC3)cnn2c(C)c1Cc1ccccc1F | ? | ? | 1.6µM* | ? | 1.6µM* | ?
O=c1cc(O)c(-c2ccc(Cl)cc2)c(Cl)[nH]1 | -1% | 19% | -1% | nt | -1% | 4%
Cc1ccc(Cl)cc1N1CCN(S(=O)(=O)c2ccc3c(c2)NC(=O)C(C)C(=O)N3)CC1 (stereo not given) | 2% | -17% | -2% | nt | 0% | -1%
COc1ccc(Nc2nc(-c3sc(NC(C)=O)nc3C)cs2)cc1 | ? | ? | 0% | -8% | -6% | -6%
COc1ccc2nc(N3CCCC3)c(C#N)cc2c1 | 11µM* | ? | 26% | -22% | 21% | ?
CCC(=O)N1CCn2c1nc1ccccc12 | 1% | -1% | 3% | 23% | -2% | 6%
O=C(NC12CC3CC(CC(C3)C1)C2)c1ccc(-c2cccc(Cl)c2)o1 | 2.4µM* | ? | 0.89µM* | -33% | 2.8µM* | ?
Cc1cc(N/N=C/c2ccccc2O)nc(-c2ccccc2O)n1 | 8.5µM* | ? | -3% | -17% | -1% | -1%
CCOC(=O)c1[nH]c(C)c(C(=O)NCC2CCCO2)c1C (stereo not given) | 0% | 0.73µM* | 5% | -16% | 1% | -4%
SMILES | FLuc counter | ELG1 repair inh | Rab9 prom act | SMN2 splice up | NPC1 promoter act | ELG1 genotoxic
CCOC(=O)c1c(C)[nH]c(C)c1S(=O)(=O)N(C)CC(=O)Nc1cccc(Cl)c1C | 2% | nt | nt | nt | nt | nt
Cc1[nH]n(-c2ccccc2)c(=O)c1N=Nc1ccccc1O | 8.5µM* | ? | -42% | nt | -30% | 10%
CCc1ccc(NC(=O)Cn2c(=O)n(-c3cc(C)cc(C)c3)c(=O)c3oc4ccccc4c32)cc1 | -1% | nt | nt | nt | nt | nt
COc1ccc(NS(=O)(=O)c2cc(OCC(N)=O)c(C)cc2Cl)cc1 | 3% | 0% | 1% | -11% | -2% | -3%
O=C(N/N=C/c1c(Cl)[nH]c2ccccc12)c1ccc2c(c1)OCCO2 | 1.5µM* | ? | ? | nt | ? | ?
COc1cc(NC(=O)c2cc(C)nc3ccccc23)cc(OC)c1OC | 4% | 7% | -8% | -2% | -5% | 8%
O=c1/c(=C\c2cc([N+](=O)[O-])cc([N+](=O)[O-])c2O)sc2nc3ccccc3n12 | 9.5µM* | -16% | 11% | -3% | -3% | 6%
CC(Sc1nnc(C(F)(F)F)n1C)C(=O)Nc1ccc(S(N)(=O)=O)cc1 (stereo not given) | -1% | 6% | ? | nt | -4% | 0%
N#CCCCc1cc2cc(F)ccc2cn1 | nt | ? | nt | nt | nt | 4%
CN(CCC#N)C(=O)c1cc2c(s1)-c1ccccc1SC2 | 11µM* | ? | 2.5µM* | nt | 2.2µM* | ?
CC(/C=N/NC(=O)c1cc(C(C)(C)C)[nH]n1)=C\c1ccccc1 | ? | -24% | -1% | 16% | -1% | -3%
Cc1noc(C)c1COC(=O)c1cc(=O)[nH]c2ccccc12 | -1% | 10% | 3% | -10% | -5% | 5%
COc1cccc2cc(C(=O)CS(=O)(=O)c3ccc(Cl)cc3)c(=O)oc12 | -2% | -1% | 1% | nt | -1% | 3%
Clc1ccccc1-c1nnc(-c2ccccc2Cl)o1 | 8.5µM* | ? | 2.5µM* | 13µM* | 4µM* | ?
O=C(Nc1ccc(Cl)cc1Cl)c1ccc2c(=O)n3c(nc2c1)CCC3 | 11µM* | ? | 1.4µM* | nt | 1.8µM* | ?
CCN(CC)S(=O)(=O)c1ccc2oc(Nc3ccc(OC)cc3OC)nc2c1 | -8% | -23% | 1% | nt | 0% | -13%
Cc1ccc(S(=O)(=O)NCc2ccccc2)cc1C(=O)N1CC(C)CC(C)C1 (stereo not given) | 2% | -18% | -13% | nt | -2% | -3%
COc1ccc(OCC(=O)Nc2nonc2NC(=O)COc2ccc(OC)cc2)cc1 | 1.9µM* | 9% | 2% | 14% | 1% | 2%
NS(=O)(=O)c1ccc(Sc2ccc3c(c2)CCC3)nc1 | -1% | 2% | 2% | nt | 0% | -2%
Cn1c(CCC(=O)Nc2ccc(F)cc2)nc2cc(S(=O)(=O)N3CCOCC3)ccc21 | 3% | 2% | -6% | nt | -1% | -10%
COC(=O)C1CCN(C(=O)/C=C/c2ccc3c(c2)OCO3)CC1 | ? | ? | 1.3µM* | nt | 0.79µM* | ?
O=C(/C=C/NNC(=O)c1ccccc1O)c1ccccc1 | 19µM* | -7% | 14% | nt | 18% | 4%
CCC(C)(C)NC(=O)C1CCN(S(=O)(=O)c2ccc3c(c2)CCCN3C(C)=O)CC1 | -1% | nt | nt | nt | nt | nt
Cc1cc(C)c(/C=C/c2onc(C)c2S(=O)(=O)N2CCC(C(=O)NCc3ccccc3Cl)CC2)c(C)c1 | 2% | nt | nt | nt | nt | nt
COc1ccc(OCc2cc(C(=O)NCCc3ccccc3)no2)c(Cl)c1 | ? | -13% | 2% | nt | -20% | -5%
